# According to PubChem BioAssay (Tox21):
# Records with an inconclusive call do not appear. Active and inactive are the calls of the source. Calls come from the whole dose curve; as a rule, active = well fitted cell-killing curve with a large enough effect in the repeat runs; inconclusive = weak or mixed curves, or effect the other way; inactive = no such curve, though single readings can be large or run the other way.
# Test: qHTS assay to identify small molecule antagonists of the glucocorticoid receptor (GR) signaling pathway - cell viability counter screen (AID 720693); note: nearly all actives have a fitted effect of over 55% in size
# Settings: GR-bla HeLa viability, CellTiter-Glo luminescence, 18 h, with 5 nM dexamethasone present; series mostly up to 58.5 µM; viability change, negative = cytotoxic: at the top concentration
# Excerpt: National Center for Advancing Translational Sciences [NCATS]
# NIH Chemical Genomics Center [NCGC]
# U.S. Environmental Protection Agency [EPA]
# National Institutes of Environmental Health Sciences [NIEHS]
# National Toxicology Program [NTP]
# U.S. Food and Drug Administration [FDA]
# The Glucocorticoid receptor (GR) is one of the members of the nuclear receptor family of ligand-dependent transcription factors. GR plays a critical role in carbohydrate, protein and lipid metabolisms and programmed cell death. CellSensor GR-bla HeLa cell line (Invitrogen) contains a beta-lactamase reporter gene under the control of the glucocorticoid response element stably integrated into HeLa cells, a cervical cancer cell line that expresses glucocorticoid receptor. The activation of the reporter gene under culture conditions can be detected by fluorescence intensity. This cell line has been used to screen the Tox21 10K compound library and to identify the compounds that inhibit the GR signaling. The cytotoxicity of the Tox21 compound library against the GR-bla HeLa cell line was tested in parallel by measuring the cell viability using CellTiter-Glo assay in the same wells.
# Tox21 Assay Protocol Summary:
# The GR-bla HeLa cells were dispensed at 1500 cells/5 ul/well in 1536-well black wall/clear bottom plates using a Multidrop Combi (ThermoFisher Scientific, Waltham, MA) dispenser. After the assay plates were incubated at a 37 C/5% CO2 incubator for 4 hours, 23 nL of compounds dissolved in DMSO, positive controls or DMSO only was transferred to the assay plate by a pintool station (Kalypsys, San Diego, CA), followed by addition of 1 uL of dexamethasone (5 nM, final concentration in the well). The plates were incubated at 37 C for 18 hours. After 1 uL of LiveBLAzerTM B/G FRET substrate was added using a Flying Reagent Dispenser (Aurora Discovery, San Diego, CA), the plates were incubated at room temperature (RT) for 2 hours, and fluorescence intensity was measured by an Envision plate reader (PerkinElmer, Shelton, CT). After measurement of bla assay, 3 ul CellTiter-Glo (Promega, Madison, WI) was added to measure the cytotoxicity and the plates were then incubated at RT for 30 min. The luminescence was measured using a ViewLux (Perkin Elmer) plate reader.
# % is set by controls: 0 for no effect and ±100 for the full control effect.
SMILES,"viability change, negative = cytotoxic",outcome
CCCCCCCCCCOC(C)=O,13.1% (inactive),–
O=C=NCC1CCCC(CN=C=O)C1 (stereo not given),21.8% (inactive),–
COc1ccc2c(c1)c1c3n2CCN(C)C3=NCC1,1.75% (inactive),–
CC1CCc2c(N3CCC(O)CC3)c(F)cc3c(=O)c(C(=O)O)cn1c23 (stereo not given),10.6% (inactive),–
CC(=O)Nc1ccc(OC(=O)c2ccccc2OC(C)=O)cc1,6.34% (inactive),–
C=C(C)[C@@H]1CC=C(C)C(=O)C1,4.05% (inactive),–
C=CC(=O)OCC1CCCO1 (stereo not given),18.5% (inactive),–
N[C@@H](Cc1ccc(O)cc1)C(=O)O,11.1% (inactive),–
CNCCS(=O)(=O)O,-1.02% [at 78.9 µM] (inactive),–
CCCCSCCCC,12% (inactive),–
CC1(C)Cc2cccc(N)c2O1,-1.03% (inactive),–
COS(=O)(=O)O,17% (inactive),–
CC(=O)O[C@@H]1CC2CCC1(C)C2(C)C (stereo not given in full),–,inactive
[O]=[Mo](=[O])=[O],-1.14% [at 27 µM] (inactive),–
Nc1nc(-c2ccccc2)c(Br)c(=O)[nH]1,-8.94% (inactive),–
NCC1(Cc2noc(=O)[nH]2)CCCCC1,6.63% (inactive),–
CC(C)OC(=O)CCC(=O)OC(C)C,5.72% (inactive),–
O=C1OCCO1,-1.46% [at 78.9 µM] (inactive),–
Cc1c(C(=O)c2c[nH]n(C)c2=O)ccc(S(C)(=O)=O)c1C1=NOCC1,22.4% [at 27 µM] (inactive),–
C#CCN[C@@H]1CCc2ccccc21,13.8% (inactive),–

SMILES,"viability change, negative = cytotoxic",outcome
CC(=O)OCC(=O)Nc1cc(C#N)cc(NC(=O)COC(C)=O)c1Cl,4.9% (inactive),–
Fc1ccccc1,-6.95% [at 78.9 µM] (inactive),–
COc1c2occc2c(OC)c2c(=O)cc(C)oc12,-3.78% [at 27 µM] (inactive),–
CCC[C@@H]1C[C@@H](C(=O)N[C@@H]([C@H]2O[C@H](SC)[C@H](O)[C@@H](O)[C@H]2O)[C@@H](C)O)N(C)C1,11.6% (inactive),–
CCCCOC(=O)C(C)O (stereo not given),-3.64% (inactive),–
C=CCSSCCC,15.6% (inactive),–
CC(=O)c1cc(C)oc1C,-1.14% [at 78.9 µM] (inactive),–
CC(=O)OC(C)=O,12% [at 78.9 µM] (inactive),–
CCC/C=C(\C=O)CC,-1.82% (inactive),–
Cc1ccnc(N)c1,9.49% (inactive),–
N#CCC(=O)NN,3.04% (inactive),–
CC(C)c1ccc(C=O)cc1,6.11% (inactive),–
CCCCCCCCCCCCCCCCCCOCCO,0.287% [at 27 µM] (inactive),–
N[C@@H](CSCCCO)C(=O)O,0.391% (inactive),–
CCCCCCCCCCCCCBr,0.811% (inactive),–
CCO,7.77% [at 78.9 µM] (inactive),–
CC(O)CC(C)O (stereo not given),-0.199% (inactive),–
CC1(C)[C@H]2CC[C@](C)(C2)[C@H]1O,-0.821% [at 78.9 µM] (inactive),–
C[Si]1(C)O[Si](C)(C)O[Si](C)(C)O[Si](C)(C)O[Si](C)(C)O1,-1.29% (inactive),–
CCC(C)OC(C)CC (stereo not given),-1.86% [at 78.9 µM] (inactive),–
